According to PubChem BioAssay (EPA / NIEHS):
Results filed as inconclusive are left out. Some compounds were tested as several samples or in several runs, with calls that do not always agree. The source made the active and inactive calls. The calls were made as follows, unless noted: active = hit-call score of the fitted dose curve at least 0.9, where 1 is the maximum; inconclusive = response in the unintended direction; inactive = score below 0.9.

What was measured:
[1] = ATG_GAL4_TRANS: Attagene TRANS-FACTORIAL HepG2 Assay for GAL4 (Internal Marker) (AID 2282976); details: HepG2 Attagene TRANS GAL4 internal marker reporter
Outline: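 Background-control readout: GAL4-UAS reporter transcript in transiently transfected HepG2 cells after 24 h compound exposure. Measured by RT-PCR, 6-FAM primer extension, HpaI digest and capillary electrophoresis; gain-of-signal fit versus DMSO.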

[2] = target: Glucocorticoid receptor (Homo sapiens) (UniProt P04150); test: ATG_GR_TRANS: Attagene TRANS-FACTORIAL HepG2 Assay for human Glucocorticoid Receptor (GR) (AID 2282978); details: HepG2 Attagene TRANS GR reporter, mRNA transcription;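 also: activators score as hits since higher reporter transcript over DMSO is fitted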
Outline: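 Fluorescent capillary-electrophoresis quantitation of reporter mRNA is the readout, taken 24 h after dosing human HepG2 cells carrying transiently transfected GAL4-UAS reporter units activated by chimeric NR-GAL4 fusions; activity scored as induction over DMSO.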

[3] = target: Peroxisome proliferator-activated receptor gamma (Homo sapiens) (UniProt P37231); test: ATG_PPARg_TRANS: Attagene TRANS-FACTORIAL HepG2 Assay for human Peroxisome Proliferator-activated Receptor-gamma (PPARg) (AID 2283007)
Outline: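 Transient transfection of HepG2 with GAL4-UAS-driven reporter units; chemical dosing 24 h; total RNA → oligo(dT) RT → PCR with reporter primers → 6-FAM primer extension → HpaI digest 2 h 37 C → capillary electrophoresis. Positive direction vs DMSO.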

[4] = target: Nuclear receptor subfamily 1 group I member 2 (Homo sapiens) (UniProt O75469); test: ATG_PXR_TRANS: Attagene TRANS-FACTORIAL HepG2 Assay for human Pregnane X Receptor (PXR) (AID 2283008)
Outline: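 HepG2 transfected (FuGene 6) with GAL4-UAS reporter units + PXR-Gal4 chimera; dosed 24 h. Total RNA → oligo(dT) RT → PCR → 6-FAM primer extension → HpaI cut → CE. Gain-of-signal vs DMSO.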

[5] = target: human Thyroid Receptor alpha (THRa1), THRA (gene 7067) (UniProt P10827); test: ATG_THRa1_TRANS: Attagene TRANS-FACTORIAL HepG2 Assay for human Thyroid Receptor alpha (THRa1) (AID 2283014)
Outline: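 HepG2 cells transiently transfected with chimeric NR-Gal4 and GAL4-UAS reporter units, dosed 24 h. Reporter mRNA quantified by RT-PCR, fluorescent labeling, HpaI digestion and capillary electrophoresis; gain-of-signal fit versus DMSO.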

[6] = ATG_XTT_Cytotoxicity: Cytotoxicity Assessment in the Attagene TRANS-FACTORIAL HepG2 Assay (AID 2283584);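 as to AC50: XTT signal for cell number as viability in transfected HepG2 cells; cells exposed to compound for 24 h before reading; active means loss of viability signal versus DMSO baseline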
Outline: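 HepG2 cells transiently transfected with GAL4-UAS multiple reporter units, dosed 24 h; cytotoxicity read by XTT as loss of signal versus DMSO baseline.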

[7] = TOX21_p53_BLA_p4_viability: Viability Assessment in the Tox21 HCT-116 p53 Agonism Beta-lactamase Assay, Phase 4 (AID 2283597);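 also: hits lower the luminescence signal meaning cytotoxicity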
Outline: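 4000 HCT116 cells per well; 5 h attachment; compounds from DMSO, 217-fold dilution; 16 h at 37C. Then CCF4-AM, 2 h RT, followed by CellTiter-Glo, 30 min RT, luminescence. Decrease = cytotoxicity.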

[8] = CCTE_Harrill_HTTr_Viability_MCF7: CCTE's 6-hour Cell Viability Assessment for the High-Throughput Transcriptomics (HTTr) Platform, in MCF-7 cells cultured in DMEM + 10% fetal bovine serum, Harrill Lab (AID 2284010; active = hit-call score of the fitted dose curve at least 0.9, where 1 is the maximum; inactive = score below 0.9)
Outline: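 Eight-point concentration series, six-hour exposure. Propidium iodide exclusion imaged to assess membrane integrity as a cytotoxicity readout; bidirectional fitting was done with DMSO as negative control and activity baseline.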

[9] = CCTE_Harrill_HTTr_Apoptosis_MCF7: CCTE's 6-hour Apoptosis Assessment for the High-Throughput Transcriptomics (HTTr) Platform, in MCF-7 cells cultured in DMEM + 10% fetal bovine serum, Harrill Lab (AID 2284011; active = hit-call score of the fitted dose curve at least 0.9, where 1 is the maximum; inactive = score below 0.9)
Outline: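 MCF-7 cells in DMEM + 10% FBS exposed 6 h to chemicals over an eight-point dilution series. Caspase-3/7 activation imaged by high-content CellEvent Green staining; fitted bidirectionally versus DMSO.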

[10] = target: human Peroxisome Proliferator-activated Receptor delta (PPARd), PPARD (gene 5467) (UniProt Q03181); test: ATG_PPARd_TRANS: Attagene TRANS-FACTORIAL HepG2 Assay for human Peroxisome Proliferator-activated Receptor delta (PPARd) (AID 2283002)
Outline: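 Fluorescence from capillary electrophoresis of labelled RT-PCR reporter fragments gives the signal; DMSO sets baseline. Cells: HepG2 transiently carrying GAL4-UAS reporter units plus chimeric nuclear receptor-Gal4 proteins, exposed to chemicals for 24 h.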

[11] = target: human RAR-related Orphan Receptor gamma (RORg), RORC (gene 6097) (UniProt P51449); test: ATG_RORg_TRANS: Attagene TRANS-FACTORIAL HepG2 Assay for human RAR-related Orphan Receptor gamma (RORg) (AID 2283011)
Outline: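 HepG2 cells transiently transfected with GAL4-UAS reporter units and chimeric RORg-Gal4 construct; after 24 h chemical exposure, reporter mRNA measured by RT-PCR with fluorescent capillary electrophoresis, gain of signal fitted against DMSO.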

[12] = TOX21_p53_BLA_p3_viability: Viability Assessment in the Tox21 HCT-116 p53 Agonism Beta-lactamase Assay, Phase 3 (AID 2283593);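 also: cells exposed to compound for 16 h before reading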
Outline: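 HCT116 cells, 4000/well, dosed 5 h after plating by pin transfer (217-fold dilution from DMSO stock) and incubated 16 h at 37C, 5% CO2. Viability read as ATP luminescence with CellTiter-Glo after 30 min at room temperature.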

[13] = ACEA_ER_AUC_viability: ACEA Biosciences xCELLigence Real-Time Cell Analysis on Estrogen Receptor Agonism for Viability (AID 2283782);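 also: hit means loss of impedance signal meaning reduced cell growth or viability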
Outline: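 Read-out: real-time electrical impedance (RT-CES) area under curve, loss of signal taken as reduced viability, normalized to DMSO baseline. T-47D cells, charcoal-stripped serum medium, compounds up to 100 uM final, continuous exposure, 80 h.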

[14] = ATG_M_19_TRANS: Attagene TRANS-FACTORIAL HepG2 Assay for M19 Transcription Factor (Internal Marker) (AID 2282974); details: HepG2 Attagene TRANS-FACTORIAL M19 internal marker reporter
Outline: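 Fluorescence of 6-FAM-labelled reporter cDNA fragments, separated by capillary electrophoresis, served as the readout. These derived from HepG2 cells carrying transfected GAL4-UAS reporter units after 24 h dosing, with DMSO as negative control.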

[15] = target: Oxysterols receptor LXR-alpha (Homo sapiens) (UniProt Q13133); test: ATG_LXRa_TRANS: Attagene TRANS-FACTORIAL HepG2 Assay for human Liver X Receptor alpha (LXRa) (AID 2282980); details: HepG2 Attagene TRANS reporter, LXRa transactivation
Outline: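 HepG2 cells transiently transfected with GAL4-UAS reporter units for chimeric NR-Gal4 proteins, exposed to chemicals for 24 h. Reporter mRNA quantified by RT-PCR and capillary electrophoresis; gain of signal fitted relative to DMSO.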

[16] = target: Oxysterols receptor LXR-beta (Homo sapiens) (UniProt P55055); test: ATG_LXRb_TRANS: Attagene TRANS-FACTORIAL HepG2 Assay for human Liver X Receptor beta (LXRb) (AID 2282981); details: HepG2 Attagene TRANS GAL4-LXRb reporter, mRNA
Outline: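 Readout: fluorescent reporter mRNA fragments resolved by capillary electrophoresis after RT-PCR. System: transiently transfected human HepG2, exogenous LXRb-Gal4 chimera driving GAL4-UAS reporter, 24 h dosing. Activity fitted upward against DMSO baseline.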

[17] = target: human RAR-related Orphan Receptor beta (RORb), RORB (gene 6096) (UniProt Q92753); test: ATG_RORb_TRANS: Attagene TRANS-FACTORIAL HepG2 Assay for human RAR-related Orphan Receptor beta (RORb) (AID 2283010)
Outline: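 Multiplexed transcription-factor reporter assay: HepG2 cells transiently carrying NR-Gal4/GAL4-UAS constructs, 24 h treatment, mRNA quantified by RT-PCR plus capillary electrophoresis fluorescence; activity scored as induction over DMSO.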

[18] = target: human Vitamin D Receptor (VDR), VDR (gene 7421) (UniProt P11473); test: ATG_VDR_TRANS: Attagene TRANS-FACTORIAL HepG2 Assay for human Vitamin D Receptor (VDR) (AID 2283022)
Outline: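 HepG2 cells were transiently transfected with GAL4-UAS reporter units and a chimeric VDR-Gal4 construct, then dosed for 24 hours. Reporter mRNA was quantified by RT-PCR, fluorescent labeling, HpaI digestion and capillary electrophoresis; gain of signal analysed vs DMSO.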

[19] = target: Bile acid receptor (Homo sapiens) (UniProt Q96RI1); test: ATG_IR1_CIS: Attagene CIS-FACTORIAL HepG2 Assay for human Nuclear Receptor Subfamily 1 Group H Member 4 (NR1H4), IR1 submotif (AID 2282946; active = hit-call score of the fitted dose curve at least 0.9, where 1 is the maximum; inactive = score below 0.9); details: IR1 reporter transcription, actives raise or lower the signal
Outline: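 Fluorescence of capillary-separated, HpaI-digested RT-PCR reporter products gave IR1-element mRNA induction in HepG2 cells 24 h after dosing. Endogenous transcription factors drove the cis-regulated reporters; activity was fitted bidirectionally against DMSO.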

[20] = target: Bile acid receptor (Homo sapiens) (UniProt Q96RI1); test: ATG_FXR_TRANS: Attagene TRANS-FACTORIAL HepG2 Assay for Farnesoid X Receptor (FXR) (AID 2282979); details: HepG2 Attagene TRANS FXR-GAL4 reporter transcription;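 also: hits raise reporter mRNA above DMSO so AC50 marks FXR activation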
Outline: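 HepG2 cells were transiently transfected with GAL4-UAS reporters driven by chimeric NR-Gal4 proteins and dosed for 24 h. Reporter mRNA was quantified by RT-PCR, fluorescent labelling, HpaI digestion and capillary electrophoresis, with gain of signal scored versus DMSO.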

Chain of Peroxisome proliferator-activated receptor gamma (Homo sapiens) (P37231 whole entry, looked up, the tested form may be a part): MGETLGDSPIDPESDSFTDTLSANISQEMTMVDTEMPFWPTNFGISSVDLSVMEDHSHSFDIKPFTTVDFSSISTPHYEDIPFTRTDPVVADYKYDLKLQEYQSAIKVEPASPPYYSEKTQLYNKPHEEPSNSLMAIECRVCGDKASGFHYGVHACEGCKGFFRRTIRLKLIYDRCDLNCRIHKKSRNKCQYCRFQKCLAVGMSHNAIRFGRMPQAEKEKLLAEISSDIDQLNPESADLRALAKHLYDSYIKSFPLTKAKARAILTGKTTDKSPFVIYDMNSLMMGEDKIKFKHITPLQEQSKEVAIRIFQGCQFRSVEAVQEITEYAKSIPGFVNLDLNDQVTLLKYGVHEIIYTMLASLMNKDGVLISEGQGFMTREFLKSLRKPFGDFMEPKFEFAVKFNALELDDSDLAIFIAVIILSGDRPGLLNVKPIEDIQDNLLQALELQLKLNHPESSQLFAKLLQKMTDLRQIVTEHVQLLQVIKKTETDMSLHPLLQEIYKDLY
Chain of Nuclear receptor subfamily 1 group I member 2 (Homo sapiens) (O75469 whole entry, looked up, the tested form may be a part): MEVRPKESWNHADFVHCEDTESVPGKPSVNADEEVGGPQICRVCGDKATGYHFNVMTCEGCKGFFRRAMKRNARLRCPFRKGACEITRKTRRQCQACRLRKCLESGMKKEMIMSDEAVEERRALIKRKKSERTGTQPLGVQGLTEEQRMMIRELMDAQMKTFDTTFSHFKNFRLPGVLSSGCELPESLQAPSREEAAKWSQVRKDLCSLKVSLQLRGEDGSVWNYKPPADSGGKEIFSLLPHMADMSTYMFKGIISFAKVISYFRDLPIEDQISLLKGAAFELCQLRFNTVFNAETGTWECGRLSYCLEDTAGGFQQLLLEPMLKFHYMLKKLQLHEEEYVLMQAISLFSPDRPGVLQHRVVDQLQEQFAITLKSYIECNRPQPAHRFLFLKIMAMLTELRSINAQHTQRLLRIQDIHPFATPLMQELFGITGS
Chain of human RAR-related Orphan Receptor gamma (RORg), RORC (gene 6097) (P51449 whole entry, looked up, the tested form may be a part): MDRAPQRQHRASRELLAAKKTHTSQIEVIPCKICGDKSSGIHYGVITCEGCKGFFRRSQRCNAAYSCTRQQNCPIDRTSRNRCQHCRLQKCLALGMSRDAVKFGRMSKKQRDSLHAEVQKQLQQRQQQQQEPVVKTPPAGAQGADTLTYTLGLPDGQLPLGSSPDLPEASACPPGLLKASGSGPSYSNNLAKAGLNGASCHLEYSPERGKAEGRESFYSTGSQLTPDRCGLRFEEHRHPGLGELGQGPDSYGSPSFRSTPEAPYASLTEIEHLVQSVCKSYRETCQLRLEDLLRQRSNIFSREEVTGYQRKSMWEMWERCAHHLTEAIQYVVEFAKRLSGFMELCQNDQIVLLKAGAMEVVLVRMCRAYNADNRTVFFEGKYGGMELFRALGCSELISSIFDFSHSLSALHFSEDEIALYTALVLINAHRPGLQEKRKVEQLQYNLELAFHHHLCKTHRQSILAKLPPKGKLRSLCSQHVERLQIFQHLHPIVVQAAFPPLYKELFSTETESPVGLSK
Chain of Oxysterols receptor LXR-alpha (Homo sapiens) (Q13133 whole entry, looked up, the tested form may be a part): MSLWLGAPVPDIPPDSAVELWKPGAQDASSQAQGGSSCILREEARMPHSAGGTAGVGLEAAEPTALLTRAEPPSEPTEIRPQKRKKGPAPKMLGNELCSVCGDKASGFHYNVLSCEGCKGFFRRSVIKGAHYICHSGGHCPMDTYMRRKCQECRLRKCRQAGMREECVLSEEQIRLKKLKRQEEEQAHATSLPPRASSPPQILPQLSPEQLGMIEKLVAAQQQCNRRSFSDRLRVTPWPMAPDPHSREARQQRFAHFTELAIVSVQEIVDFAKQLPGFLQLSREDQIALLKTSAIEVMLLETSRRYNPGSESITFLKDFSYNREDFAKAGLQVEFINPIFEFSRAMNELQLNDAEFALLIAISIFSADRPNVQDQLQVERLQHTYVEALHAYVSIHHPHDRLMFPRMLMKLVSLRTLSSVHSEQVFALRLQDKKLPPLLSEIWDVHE
Chain of Glucocorticoid receptor (Homo sapiens) (P04150 whole entry, looked up, the tested form may be a part): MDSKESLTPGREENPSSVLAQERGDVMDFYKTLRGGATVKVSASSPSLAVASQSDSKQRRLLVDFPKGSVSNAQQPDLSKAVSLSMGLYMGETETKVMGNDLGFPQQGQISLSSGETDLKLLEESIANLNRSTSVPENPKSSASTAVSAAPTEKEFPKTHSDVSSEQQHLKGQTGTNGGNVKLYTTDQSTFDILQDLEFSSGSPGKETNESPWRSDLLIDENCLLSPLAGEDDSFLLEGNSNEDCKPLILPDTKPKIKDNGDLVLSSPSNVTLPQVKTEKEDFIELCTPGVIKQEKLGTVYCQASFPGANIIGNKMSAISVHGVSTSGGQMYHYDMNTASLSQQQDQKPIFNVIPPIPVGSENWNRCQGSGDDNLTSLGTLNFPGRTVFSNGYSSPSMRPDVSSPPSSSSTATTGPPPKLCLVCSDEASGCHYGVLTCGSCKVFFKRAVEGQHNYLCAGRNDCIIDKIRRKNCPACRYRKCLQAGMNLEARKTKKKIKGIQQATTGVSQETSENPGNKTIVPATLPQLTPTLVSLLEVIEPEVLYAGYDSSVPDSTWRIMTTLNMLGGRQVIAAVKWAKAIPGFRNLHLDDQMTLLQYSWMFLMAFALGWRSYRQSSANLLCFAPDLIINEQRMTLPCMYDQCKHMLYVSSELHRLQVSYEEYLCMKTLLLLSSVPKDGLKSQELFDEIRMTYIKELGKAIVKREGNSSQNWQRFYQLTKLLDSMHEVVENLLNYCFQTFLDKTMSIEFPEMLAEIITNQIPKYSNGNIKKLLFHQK
Chain of human RAR-related Orphan Receptor beta (RORb), RORB (gene 6096) (Q92753 whole entry, looked up, the tested form may be a part): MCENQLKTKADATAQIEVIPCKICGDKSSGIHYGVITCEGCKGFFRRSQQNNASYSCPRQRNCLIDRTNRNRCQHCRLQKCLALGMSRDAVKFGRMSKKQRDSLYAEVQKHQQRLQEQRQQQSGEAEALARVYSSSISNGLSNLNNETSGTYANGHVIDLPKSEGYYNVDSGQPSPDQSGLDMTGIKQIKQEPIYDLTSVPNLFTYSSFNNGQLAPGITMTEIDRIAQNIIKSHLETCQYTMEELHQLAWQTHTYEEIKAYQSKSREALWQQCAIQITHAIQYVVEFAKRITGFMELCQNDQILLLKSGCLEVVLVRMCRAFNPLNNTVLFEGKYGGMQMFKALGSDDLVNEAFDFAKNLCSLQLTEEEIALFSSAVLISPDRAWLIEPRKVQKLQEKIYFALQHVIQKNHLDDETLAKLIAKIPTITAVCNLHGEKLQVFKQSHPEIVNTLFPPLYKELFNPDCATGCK
Chain of human Thyroid Receptor alpha (THRa1), THRA (gene 7067) (P10827 whole entry, looked up, the tested form may be a part): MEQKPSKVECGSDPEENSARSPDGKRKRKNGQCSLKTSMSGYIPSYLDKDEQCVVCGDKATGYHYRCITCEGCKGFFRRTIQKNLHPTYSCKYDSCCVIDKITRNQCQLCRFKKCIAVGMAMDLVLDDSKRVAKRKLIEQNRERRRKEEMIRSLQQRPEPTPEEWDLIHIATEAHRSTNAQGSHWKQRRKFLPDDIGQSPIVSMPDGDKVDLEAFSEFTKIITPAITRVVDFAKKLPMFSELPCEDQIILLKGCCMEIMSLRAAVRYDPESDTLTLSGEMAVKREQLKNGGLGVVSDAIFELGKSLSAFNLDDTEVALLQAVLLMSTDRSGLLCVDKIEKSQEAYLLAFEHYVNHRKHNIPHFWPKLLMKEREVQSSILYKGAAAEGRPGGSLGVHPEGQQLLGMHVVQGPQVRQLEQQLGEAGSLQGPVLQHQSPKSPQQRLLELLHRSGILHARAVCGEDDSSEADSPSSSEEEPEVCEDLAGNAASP
Chain of human Peroxisome Proliferator-activated Receptor delta (PPARd), PPARD (gene 5467) (Q03181 whole entry, looked up, the tested form may be a part): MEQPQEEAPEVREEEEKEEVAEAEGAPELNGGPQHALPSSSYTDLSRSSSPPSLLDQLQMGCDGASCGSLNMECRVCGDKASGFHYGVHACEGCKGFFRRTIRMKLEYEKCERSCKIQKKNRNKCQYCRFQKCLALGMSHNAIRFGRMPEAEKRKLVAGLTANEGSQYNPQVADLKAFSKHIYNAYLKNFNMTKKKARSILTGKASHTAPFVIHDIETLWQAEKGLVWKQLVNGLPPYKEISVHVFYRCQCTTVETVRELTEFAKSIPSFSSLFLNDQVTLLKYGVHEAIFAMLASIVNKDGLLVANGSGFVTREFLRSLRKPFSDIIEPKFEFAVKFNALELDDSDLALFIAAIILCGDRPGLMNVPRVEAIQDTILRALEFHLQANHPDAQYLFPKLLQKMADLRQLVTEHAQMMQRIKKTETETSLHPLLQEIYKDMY
Chain of Oxysterols receptor LXR-beta (Homo sapiens) (P55055 whole entry, looked up, the tested form may be a part): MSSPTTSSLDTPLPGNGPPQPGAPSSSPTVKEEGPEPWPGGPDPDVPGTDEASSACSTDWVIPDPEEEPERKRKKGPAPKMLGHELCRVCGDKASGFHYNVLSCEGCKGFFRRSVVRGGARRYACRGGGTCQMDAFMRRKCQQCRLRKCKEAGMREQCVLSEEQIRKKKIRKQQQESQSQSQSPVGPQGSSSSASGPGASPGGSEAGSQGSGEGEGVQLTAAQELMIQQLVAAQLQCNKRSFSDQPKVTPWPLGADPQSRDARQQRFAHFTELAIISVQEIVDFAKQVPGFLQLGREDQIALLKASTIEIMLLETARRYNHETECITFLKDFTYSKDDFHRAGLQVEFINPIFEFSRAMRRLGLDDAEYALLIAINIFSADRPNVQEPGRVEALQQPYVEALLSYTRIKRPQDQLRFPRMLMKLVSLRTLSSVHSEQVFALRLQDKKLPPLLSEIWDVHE
Chain of human Vitamin D Receptor (VDR), VDR (gene 7421) (P11473 whole entry, looked up, the tested form may be a part): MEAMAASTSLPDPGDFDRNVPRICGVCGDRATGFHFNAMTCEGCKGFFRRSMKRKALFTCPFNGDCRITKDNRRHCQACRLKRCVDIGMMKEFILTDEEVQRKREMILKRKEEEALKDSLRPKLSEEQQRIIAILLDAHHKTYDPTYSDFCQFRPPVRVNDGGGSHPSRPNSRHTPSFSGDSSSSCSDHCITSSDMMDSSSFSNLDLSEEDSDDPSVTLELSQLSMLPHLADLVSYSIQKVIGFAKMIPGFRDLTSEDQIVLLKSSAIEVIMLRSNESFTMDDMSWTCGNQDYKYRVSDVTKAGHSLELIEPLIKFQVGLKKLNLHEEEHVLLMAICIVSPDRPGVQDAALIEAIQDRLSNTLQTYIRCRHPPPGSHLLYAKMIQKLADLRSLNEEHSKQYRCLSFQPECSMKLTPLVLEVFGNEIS

CN(C)CCCN1c2ccccc2CCc2ccc(Cl)cc21
outcome [1]: inactive
outcome [2]: inactive
outcome [3]: inactive
outcome [4]: inactive
outcome [5]: inactive
AC50 [6]: 25.7 µM (active)
AC50 [7]: 73.9 µM (active)
outcome [7]: inactive
AC50 [8]: 66.7 µM (active)
AC50 [9]: 45.5 µM (active)

CC/C=C\CCCCCO
outcome [1]: inactive
outcome [2]: inactive
outcome [10]: inactive
outcome [11]: inactive
outcome [5]: inactive
outcome [6]: inactive
outcome [12]: inactive
outcome [7]: inactive
outcome [13]: inactive

CC=CC(=O)O
outcome [14]: inactive
outcome [2]: inactive
outcome [4]: inactive
outcome [11]: inactive
outcome [5]: inactive
outcome [6]: inactive
outcome [13]: inactive

CC(C)n1c(/C=C/[C@@H](O)C[C@@H](O)CC(=O)O)c(-c2ccc(F)cc2)c2ccccc21
outcome [14]: inactive
outcome [2]: inactive
outcome [15]: inactive
outcome [16]: inactive
outcome [10]: inactive
AC50 [3]: 5.07 µM (active)
outcome [4]: inactive
outcome [12]: inactive
AC50 [7]: 43.3 µM (active)
outcome [7]: inactive
outcome [8]: inactive
outcome [9]: inactive

CCCCn1cc[n+](C)c1
outcome [15]: inactive
outcome [16]: inactive
outcome [5]: inactive
outcome [6]: inactive

O=C(O)/C=C\C(=O)O
outcome [14]: inactive
outcome [2]: inactive
outcome [16]: inactive
outcome [10]: inactive
outcome [17]: inactive
outcome [5]: inactive
outcome [6]: inactive
outcome [8]: inactive
outcome [9]: inactive

CC(C)(Oc1ccc(Cl)cc1)C(=O)O
outcome [14]: inactive
outcome [15]: inactive
outcome [10]: inactive
AC50 [3]: 69.3 µM (active)
outcome [4]: inactive
outcome [5]: inactive
outcome [18]: inactive
outcome [6]: inactive
outcome [12]: inactive
AC50 [13]: 50 µM (active)
outcome [8]: inactive
outcome [9]: inactive

NCc1ccccc1
outcome [14]: inactive
outcome [1]: inactive
outcome [2]: inactive
outcome [16]: inactive
outcome [11]: inactive
outcome [6]: inactive
outcome [12]: inactive
outcome [7]: inactive
AC50 [13]: 50 µM (active)
outcome [8]: inactive
outcome [9]: inactive

O=S(=O)(O)c1cccc2ccccc12
outcome [10]: inactive
outcome [3]: inactive
outcome [4]: inactive
outcome [11]: inactive
outcome [5]: inactive
outcome [13]: inactive

C=C(C)C(=O)OCC1CCCO1 (stereo unspecified)
outcome [19]: inactive
outcome [2]: inactive
outcome [20]: inactive
outcome [16]: inactive
outcome [10]: inactive
outcome [5]: inactive
outcome [12]: inactive
outcome [13]: inactive

CC1=C(CC=O)C(C)(C)CCC1
outcome [15]: inactive
outcome [16]: inactive
outcome [3]: inactive
outcome [17]: inactive
outcome [18]: inactive
AC50 [13]: 64.2 µM (active)

N#CCN(CC#N)CCN(CC#N)CC#N
outcome [14]: inactive
outcome [2]: inactive
outcome [4]: inactive
outcome [18]: inactive
outcome [12]: inactive
outcome [13]: inactive

CCCN[C@H]1CCc2nc(N)sc2C1
outcome [14]: inactive
outcome [15]: inactive
outcome [16]: inactive
outcome [18]: inactive
outcome [12]: inactive
outcome [7]: inactive

Cc1ccccc1S(=O)(=O)O
outcome [14]: inactive
outcome [17]: inactive
outcome [12]: inactive
outcome [7]: inactive

CCCCCCCCCCCCCC
outcome [14]: inactive
outcome [15]: inactive
outcome [18]: inactive
outcome [6]: inactive
outcome [13]: inactive
outcome [8]: inactive
outcome [9]: inactive

OCCN(CCO)c1cccc(Cl)c1
outcome [1]: inactive
outcome [3]: inactive
outcome [4]: inactive
outcome [18]: inactive
